Results reported in PubChem BioAssay AID1159580 (chemical genetic matrix, 2015).
“And” between values parts separate entries of the source, which are not always exact repeats. Identical values can stand only once. About 2,000 (36%) of roughly 5,500 compounds were called active. Not shown: some 18% with an inconclusive outcome. Rule as the data show it: active = normalized growth mostly below about 0.91 (no sharp cut-off); inconclusive = no clear call, values can overlap the other calls; inactive = mostly above about 0.92. This is one part of the list.

Assay: chemical genetic growth profiling, strain panel (AID 1159580);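 also: tested at 20 µM; growth read once vehicle control cultures reached saturation at 30 °C; 1 = growth at the plate median or of vehicle wells; lower values mean less growth of the strain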
Conditions: S. cerevisiae deletion strains, growth OD

Measured: normalized growth

OCCN1C[C@@H](O)[C@@H](O)C(O)C1CO (stereo partly specified)
inactive: locus YAL013W, strain DEP1, hits give low values 1.02 | locus YAL021C, strain ccr4, hits give low values 0.993 | locus YAL026C, strain drs2, hits give low values 1.02 | locus YAL030W, strain snc1, hits give low values 0.999 | locus YBL061C, strain skt5, hits give low values 1.01 | locus YBR009C, strain hhf1, hits give low values 1 | locus YBR021W, strain FUR4, hits give low values 1.01 | locus YBR023C, strain chs3, hits give low values 1 | locus YBR171W, strain sec66, hits give low values 1.01 | locus YBR229C, strain ROT2, hits give low values 1.02 | locus YBR231C, strain swc5, hits give low values 1.01 | locus YBR279W, strain paf1, hits give low values 1.01 | locus YCL011C, strain gbp2, hits give low values 0.996 | locus YCL016C, strain dcc1, hits give low values 0.993 | locus YCL029C, strain bik1, hits give low values 1 | locus YCL069W, strain vba3, hits give low values 0.991 | locus YCR088W, strain abp1, hits give low values 0.997 | locus YDL005C, strain med2, hits give low values 1.01 | locus YDL035C, strain GPR1, hits give low values 1.01 | locus YDL040C, strain nat1, hits give low values 1 | locus YDL074C, strain BRE1, hits give low values 1.03 | locus YDL101C, strain DUN1, hits give low values 1.01 | locus YDL134C, strain PPH21, hits give low values 1.02 | locus YDL185W, strain tfp1, hits give low values 0.994 | locus YDL192W, strain arf1, hits give low values 1 | locus YDR001C, strain nth1, hits give low values 1 | locus YDR069C, strain doa4, hits give low values 1.01 | locus YDR101C, strain arx1, hits give low values 1.01 | locus YDR137W, strain rgp1, hits give low values 1.01 | locus YDR150W, strain NUM1, hits give low values 1.02 | locus YDR159W, strain sac3, hits give low values 1.01 | locus YDR162C, strain NBP2, hits give low values 1.01 | locus YDR195W, strain ref2 0.992 | locus YDR297W, strain sur2, hits give low values 1.01 | locus YDR318W, strain mcm21, hits give low values 1 | locus YDR334W, strain swr1, hits give low values 1.01 | locus YDR335W, strain msn5, hits give low values 0.992 | locus YDR388W, hits give low values 1 | locus YDR392W, strain spt3, hits give low values 0.989 | locus YDR502C, strain sam2, hits give low values 1 | locus YEL003W, strain gim4, hits give low values 1.01 | locus YEL037C, strain rad23, hits give low values 1 | locus YEL061C, strain CIN8 (second series), hits give low values 0.989 | locus YEL061C, strain CIN8, hits give low values 1.02 | locus YER015W, strain faa2, hits give low values 1.01 | locus YER016W, strain bim1, hits give low values 0.983 | locus YER110C, hits give low values 0.993 | locus YER111C, strain swi4, hits give low values 1.02 | locus YER155C, strain BEM2 (second series), hits give low values 1.01 | locus YER155C, strain BEM2, hits give low values 1.01 | locus YER167W, strain BCK2, hits give low values 1.02 | locus YFR010W, strain ubp6, hits give low values 1.01 | locus YGL078C, strain dbp3, hits give low values 1.01 | locus YGL086W, strain mad1, hits give low values 1 | locus YGL167C, strain pmr1, hits give low values 1.01 | locus YGL173C, strain kem1, hits give low values 1.02 | locus YGL227W, strain vid30, hits give low values 1.01 | locus YGL240W, strain doc1, hits give low values 1.01 | locus YGL248W, strain PDE1, hits give low values 1.01 | locus YGL253W, strain hxk2, hits give low values 1 | locus YGR078C, strain PAC10, hits give low values 1.04 | locus YGR135W, strain pre9, hits give low values 1 | locus YGR229C, strain SMI1, hits give low values 1.02 | locus YGR252W, strain gcn5, hits give low values 0.969 | locus YHR013C, strain ard1, hits give low values 0.988 | locus YHR027C, strain rpn1, hits give low values 1.01 | locus YHR030C, strain SLT2, hits give low values 1.02 and 1.01 | locus YHR079C, strain IRE1 (second series), hits give low values 1.01 | locus YHR079C, strain IRE1, hits give low values 1 | locus YHR094C, strain hxt1, hits give low values 1.01 | locus YHR129C, strain ARP1, hits give low values 1.01 | locus YHR142W, strain chs7, hits give low values 0.984 | locus YHR200W, strain rpn10, hits give low values 1 | locus YIL066C, strain RNR3, hits give low values 1.02 | locus YIL073C, strain SPO22, hits give low values 1.03 | locus YIL125W, strain kgd1, hits give low values 1 | locus YIR030C, strain dcg1, hits give low values 1.01 | locus YJL092W, strain hpr5, hits give low values 1 | locus YJL095W, strain BCK1 (second series), hits give low values 1.01 | locus YJL095W, strain BCK1, hits give low values 1.02 and 1.01 | locus YJL115W, strain asf1, hits give low values 1.02 | locus YJL129C, strain trk1, hits give low values 0.997 | locus YJL134W, strain LCB3, hits give low values 1.01 | locus YJL154C, strain vps35, hits give low values 0.994 | locus YJL164C, strain tpk1, hits give low values 0.996 | locus YJL166W, strain qcr8, hits give low values 1.01 | locus YJL168C, strain set2, hits give low values 1 | locus YJL187C, strain SWE1 (second series), hits give low values 1.02 | locus YJR043C, strain POL32, hits give low values 1 | locus YJR066W, strain TOR1, hits give low values 0.962 | locus YJR075W, strain HOC1, hits give low values 1.01
